Assay results from the supplement of paper PMC12632987.

B1: GBRAPL2_0_7234 (protein)
chain: KEELLKELLSLSLEEAKKAIKELAEEVIKLIKEDPEKGIEKAIELAEVFAEYLIERKDEELAKVIDEAIDKIVKEVEKVDPNAAAEIASEIGSAIYEVES
B2: GBRAPL2_0_7218 (protein)
chain: MEELVEKARKLSVEEAAELFVEKVRELVESGKATDEELEALVEAAAEVLEEKIKKNKNEKDLDIAAEAADRIREILAKKDPRLAAFADSEIGAGIMEAAS
B3: GBRAPL2_0_7236 (protein)
chain: MEELLKRLLSLSLEEAKKEIKELAEKAIKLIKKDPEKGIKYAEELAKVFAEYLEKTKNEELAEVIDEAIDKIVEEVAKVDPNAAAAIASEIGSALYEVES
B4: GBRAPL2_0_7221 (protein)
chain: MEKLVEEMKKLSVEEAAERFVKEIKEAVESGKYSLDEIAELIEAMAKVLGELLKKNKKEEDFDIAMKAADEVRKILEKVDPNLAAYAYSEIGAEIMEAEE
B5: GBRAPL2_0_7232 (protein)
chain: MEEKIEELKKLSVEEAAKYFVETVKEAVESGKYSLEEIAELIEKMAEVLGEKLKEVKKEEAIDIAAKAADEVRKILSKLDPNLAAYAASEIGAEIMEAWS
B6: GBRAPL2_0_7212 (protein)
chain: MEEILEEISKLSIEEAAEKAIKLVKELVESKSLSTEELFELAKKLLEIIVEKVKEENKEESLEIARETADEIYEILKKVDPKEAAYVYTEIMEKILELEE
B7: GBRAPL2_0_7238 (protein)
chain: AEELLKKLLEASVEEAIAAIKEAAEKAVKEIEKDPEAGLKAAEELAEVFAEVIIERKNEEVIKAVEEAADRIVAAAAKVDPNAAAYIASIIGSALYEYES
B8: GBRAPL2_0_7239 (protein)
chain: MEELLKELLSLSLEEAKKKIKEKTEEAVKLIRKDPEKGLKYAEELVEVFAEVVVERKNEELEEVVDEATDRLVEEAAKIDPNEAAYLAAIRGSAIAEVEL
B9: GBRAPL2_0_7240 (protein)
chain: MEALKAELLALSLEEAIARIEALTDEAVALIRADPEAGLAAAEELVEVLAEVVVERKDERLEEAVEAATDRLAAVVAEVDPREAAYLRAIMGSAIAEVES
B10: GBRAPL2_0_7211 (protein)
chain: MEEILEKAKKLSVEEAAKYAVETVKSLVESGSLSPEELAELATKLLKVLIEKVKKDGKEESVEIAVETADKIREILKPVDPNLAADVDTEALSEILELEE
B11: GBRAPL2_0_7217 (protein)
chain: MEELIEKAKELSVEEAAELFVEEVKRLVESGKATDEELMELVEKAAEVLEEKMKESKDEEDEDIALEAADRIREILAEKDPRLAAYAYSEIGAGIMEASS
B12: GBRAPL2_0_7233 (protein)
chain: MEEIVEELKKLSVEEAAEYFVKKVKEMVESGKYSLEEIEELIEKLAEVLGEKLKKNKKEEDLDIAAEAADKVREILLKRDPNLAAFAASEIGAEIMEAWS
B13: GBRAPL2_0_7208 (protein)
chain: YKERIEEAKKLSPEEAYKALKELVKEIAEDKSISAEEREEILEEIIELAYEIYKKEKTEEAEKAFDEIVDLAVKAAAKVDPNLAAYIASFGGSLIMEAES
B14: GBRAPL2_0_7222 (protein)
chain: MEELKEEMLKLSIEEASEKAVKTIKEAVESGKYSLEEIAELIEEMAEVIGELLKKEKKEESVDIAIEAADKIREILEKVDPNLAAYAYSEIGAEIMEAEE
B15: GBRAPL2_0_7219 (protein)
chain: MEEKVEEMKKLSIKEAAEAAVKLIKEMVESGKYSLEEIAEAVEKLAEVLGEKLKKEKKEEAEDIALEAARKIREILAKRDPNLAAYAYSEIGAEIMEASS
B16: GBRAPL2_0_7216 (protein)
chain: MEELVEEARKLSIEEAAKLFVEKVKELVESGKATDEELMELVEAGAKVLGEKLKKEKKEEGLDIAMKAADEIREILEKKDPNLAAYAYSEIGAEIMEAAS
B17: GBRAPL2_0_7237 (protein)
chain: MEELLEKLLSLSLEEAKKEIKKLADEVIELLRKDPEKGKEAAEELAEVFSEYLEKTKNEELEEVIDEAIDKIVEEMSKIDPREAAYIDSIFGSAIMEVEG
B18: GBRAPL2_0_7228 (protein)
chain: IEEEIEKISKLSIEEAAKAAVELVKEMAESGKYSLEEIEEFVEKAAEVLEKKIKEEKKEESLDIAAETADEVRKILEKIDPNLAAYAASEIGSGIMEAIS
B19: GBRAPL2_0_7226 (protein)
chain: MEETLEKIKKLSIKEAAEYVVEKVEELVKSGKYSLEEIEEIVSALADELGEKLKKENKEEGLDYAAEAADRIREILSKLDPNLAAFAYSEIGSEIMEAES
B20: GBRAPL2_0_7210 (protein)
chain: MEKILEEAKKLSVEEAAEYAVETVEELVKSGSLSPEELAELAKELLKVLIEKVKENGKEEDVEIADETIDRVREILRPVDPRLAAYVATEGYSELLELEE
B21: GBRAPL2_0_7223 (protein)
chain: MEKLKEEMLKLSIEEASKKAVETVKEMVESGKYSLEEIEEKIEAMAEVLGELLKKEKKEEAEEIAIKAADEIRKILEKKDPNLAAFAYSEIGAEIMEARE
B22: GBRAPL2_0_7215 (protein)
chain: MEELVEEAKKLSVEEAAELFVKRVEELVESGKATREELEALVEAAAKVLGEKIKKNKNEEDLDIAAEAADRIREILAKVDPELAAYADSEIGAEIMEAFS
B23: GBRAPL2_0_7229 (protein)
chain: IEEEIEEMKKLSIEEAAKRAVELVKEMAESGKYSLEEIAEFVEKAAEVLGEKLKEEKKEEGLDIAAEAADEIRKILSKIDPNLAAYAASEIGSEIMEVIS
B24: GBRAPL2_0_7214 (protein)
chain: MEEFLEELKKLSIEEAAKKAVEKVREMAESGKYSLEEIEEFVEKMAEVLGEKIKKEKKEESLDIAAEAADEIRKILEKVDPRLAAYADSEIGAEIMEAEE
B25: GBRAPL2_0_7220 (protein)
chain: MEEFVKEMLELSIKEAAEAAVKYIKELVESGKYSLEEIEEAVEKIAEVLGEKLKKEKKEEAEDIAMEAADEIRKILSEKDPNLAAYAYSEIGAEIMEAWS
B26: GBRAPL2_0_7230 (protein)
chain: IEERVEEMSKLSIEEAAAYAVEKVREMAESGEYSLEEIEEFVEKAAEVLGKKLKEEKKEEGLDIAAEAAREIREILSKVDPRLAALAESEIGAAIMEAEL
B27: GBRAPL2_0_7227 (protein)
chain: IEEKIKEMSKLSIEEAAKKAVELVKEMAESGKYSLEEIEEFVEAAAEVLGKKIKEEKKEEGLDIADEAARKIREILSKVDPRLAAYAASEIGAAIMEAIS
B28: GBRAPL2_0_7213 (protein)
chain: MEEFLKELKSLSIEEAAEKFVKKIEEMAKSGKYSLEEIEEIVEEMAKVLGEKVKKEKKEESLDIAAEAADKVREILEKIDPNLAAYAYSEIGAEIMEAAE
B29: GBRAPL2_0_7209 (protein)
chain: YKERIEEAKKLSPEEAFKALKKLVKELAEDDSVSLEELEEILEAILELAYEIYKKEKTEEAEKAFDEIVDLATEAAAKRDPRLAAYIATFGGSLIMEAEL
B30: GBRAPL2_0_7224 (protein)
chain: MEEWIEKLKKLSIEEAAALVVEKIKELVESGKYSLEEIAEIVEKLARVLGEKLKEENKEEGLDLAAKAADEIRKILEKVDPNLAAFADSEIGSEIMEASS
B31: GBRAPL2_0_7225 (protein)
chain: MEEELEKLKKLSIEEAAKYVVEKVKELVESGKYSLEEIADIVEKLARVLGEKLKEENKEEGLDLAAKAADEIRKILSKLDPNLAAYADSEIGAEIMEASS
B32: GBRAPL2_0_7207 (protein)
chain: YEKEIEKAKTLTPEEAFKALKKLVKKLAKDKSVSKEELEALLEAILDLAYEIMAKEKTEEAEKAFDEIAEEATKAAAKRDPNLAAYIASYAGSLLMEYES

These binders were tested against GABARAPL2, P60520 (assay: median log2 fold change of GCK-ALFA target abundance (FLAG IP / Myc IP barcode read proportion) (log2 ratio); each designed protein is fused to an ALFA-tag nanobody in HEK293 cells to bring the named protein to FLAG-tagged glucokinase (GCK); Myc marks an untargeted standard; higher = target protein stabilised (more abundant)). Settings: target protein: 3xFLAG-MCP-GCK-ALFA reporter; HEK293 landing pad (RPLP).
GABARAPL2, P60520, sequence (P60520 whole entry, the tested form may be a part): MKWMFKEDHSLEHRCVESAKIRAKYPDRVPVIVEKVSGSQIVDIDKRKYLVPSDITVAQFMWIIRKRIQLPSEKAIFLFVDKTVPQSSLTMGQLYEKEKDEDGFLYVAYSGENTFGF
Summary of the method: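 An ALFA-nanobody-fused binder library was recombined into HEK293 landing-pad cells and induced with 2 μg mL^−1 doxycycline. Cells were transfected with a plasmid expressing a FLAG-tagged target and a Myc-tagged standard. After 48 h, lysates underwent anti-FLAG and anti-Myc immunoprecipitation, and circular RNA barcodes were reverse transcribed, amplified and sequenced. Target abundance is the per-binder median log2 ratio of FLAG to Myc barcode read proportions. Barcodes needed ≥10^−7 proportion in both replicates, binders ≥3 barcodes per replicate, and a 10^−6 pseudocount was added; the two replicates were pooled.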
B1 was tested, and the “median log2 fold change” value was 0.244.
For B2, the “median log2 fold change” value was 0.21.
For B3, the “median log2 fold change” value was 0.224.
B4 was tested, and the “median log2 fold change” value was 0.0252.
B5 was tested, and the “median log2 fold change” value was 0.0832.
For B6, the “median log2 fold change” value was 0.328.
With B7 the “median log2 fold change” value was 0.0105.
For B8, the “median log2 fold change” value was 0.0745.
B9 was tested, and the “median log2 fold change” value was 0.0165.
B10 was tested, and the “median log2 fold change” value was 0.109.
In the case of B11, the “median log2 fold change” value is reported as -0.0345.
B12 was tested, and the “median log2 fold change” value was 0.0153.
For B13, the “median log2 fold change” value was 0.152.
In the case of B14, the “median log2 fold change” value is reported as 0.133.
In the case of B15, the “median log2 fold change” value is reported as 0.00483.
B16 was tested, and the “median log2 fold change” value was 0.169.
In the case of B17, the “median log2 fold change” value is reported as -0.0207.
With B18 the “median log2 fold change” value was 0.048.
For B19, the “median log2 fold change” value was 0.24.
B20 was tested, and the “median log2 fold change” value was -0.00179.
B21 was tested, and the “median log2 fold change” value was 0.33.
B22 was tested, and the “median log2 fold change” value was 0.0633.
In the case of B23, the “median log2 fold change” value is reported as -0.0242.
In the case of B24, the “median log2 fold change” value is reported as 0.0795.
B25 was tested, and the “median log2 fold change” value was -0.0156.
In the case of B26, the “median log2 fold change” value is reported as 0.138.
B27 was tested, and the “median log2 fold change” value was 0.213.
For B28, the “median log2 fold change” value was -0.118.
In the case of B29, the “median log2 fold change” value is reported as -0.227.
B30 was tested, and the “median log2 fold change” value was 0.136.
With B31 the “median log2 fold change” value was -0.0692.
With B32 the “median log2 fold change” value was -0.0647.
